Pf growth 48h: P. falciparum growth inhibition at 48 hours (one generation) | Potency, µM (titrated, usually from 28.7 µM), for inactives: top-dose activity change, negative = inhibition, usual class: inhibitors | hit rate 5.9% among 310,000 | P. falciparum luciferase growth in erythrocytes, 48 h; note: potency is the fitted concentration of half-maximal effect
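In quantitative HTS format, infected erythrocytes bearing luciferase-reporter parasites were treated for a single generation at 37 C. Luminescence after adding detection reagent served as the growth measure.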
HCMV inh: blocks human cytomegalovirus replication | activity change, negative = inhibition, % at 57.5 µM | AID 1259415 | hit rate 4.5% among 410,000 | HFF cells, HCMV-luciferase reporter, 72 h; active compounds read low; in the data active = activity change below about -60%; inconclusive = no clear call, values can overlap the other calls; inactive = above about -39%
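Human foreskin fibroblasts infected with luciferase-reporter HCMV at MOI 1 PFU/cell, compounds at two doses. Luciferase measured 72 h post infection; normalized to buffer-only basal and Salinomycin (10uM) controls.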
Pf growth 96h: P. falciparum growth inhibition at 96 hour, primary screen for plastid delayed-death inhibitors; P. falciparum luciferase reporter growth, 96 h; Potency, µM (top dose mostly 28.7 µM), without a hit: top-dose activity change, negative = inhibition, usual class: inhibitors; hit rate 6.9% among 320,000; AID 504834; note: potency is the fitted concentration of half-maximal effect
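Parasite growth measured via integrated firefly luciferase reporter in P. falciparum. Infected erythrocytes at 2% hematocrit, 0.05% parasitemia final were treated 96 hours at 37 C under 5% CO2, and luminescence was read.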
HCV inhibitor: inhibitors of hepatitis C virus infection; Huh7.5.1 HCVcc-Cre infection, luciferase reporter, 44 h; Potency, µM (series often up to 41.8 µM), without a hit: at the top dose activity change, negative = inhibition, hits mostly inhibitors; hit rate 3.4% among 340,000; AID 651820; note: potency is the fitted concentration of half-maximal effect
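Luciferase read-out (15 sec integration) after a 15 min room-temperature substrate step quantifies HCVcc-Cre infection. Cells, 1,000 per well, had compound added 4 h post-plating, then virus at ~0.5 moi, and were cultured 44 h.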
Numbers without * were called inactive; i = inactive; ? = inconclusive; · = no result given; [ ] = dose if it differs, or a comment. Hits are enriched below; roughly 13% of the tested compounds scored in any of these assays. Unless noted, calls come from the whole dose curve; as a rule, active = well fitted inhibition curve with a large enough effect; inconclusive = small, poorly fitted or top-dose-only effect, or another doubt; inactive = no such curve, though single readings can be large or run the other way. % is set by controls: 0 for no effect and ±100 for the full control effect.

SMILES | Pf growth 48h | HCMV inh | Pf growth 96h | HCV inhibitor
CN(C)c1cc[n+](CC(=O)Nc2c(Cl)cc(Cl)cc2Cl)cc1 | -15.0% | -67.5* | 145.0% | -3.2%
Oc1ccc(C[C@H]2CNC(=S)N2CC2CCCN2C[C@H](Cc2ccccc2)N2C[C@H](Cc3ccc(O)cc3)N(CCc3ccccc3)C2=S)cc1 (stereo partly specified) | · | ? | · | 2.24µM*
O=C(NNC(=O)c1ccccc1[N+](=O)[O-])c1ccccc1[N+](=O)[O-] | 9.7% | 0.0 | 7.38µM* | 23.9%
CC(C)(C)OC(=O)N1CCC(c2c(C(=O)NCC3CCN(C4CCCC4)C3)cnn2-c2ccccc2)CC1 (stereo unspecified) | 3.7µM* | -26.1 | 7.8% | 6.5%
CC(=O)Oc1cc2c(C(=O)NCc3ccncc3)c(C)oc2c2ccccc12 | -13.7% | 6.4 | ? | 11.2µM*
Cc1ccc(CN=C(Nc2ccccc2)NC2CCCCC2)cc1 | 10.4µM* | -20.6 | ? | -2.3%
CC(C)(C)C(=O)CSc1nc2c(c(-c3cccs3)c1C#N)CCC2 | ? | -36.9 | ? | ?
COc1cccc(C2C(C(=O)Nc3ccccc3)=C(C)Nc3nnnn32)c1OC (stereo unspecified) | · | -99.6* | · | ·
CCN1CCC(O)(/C=C/c2ccc(C(C)C)cc2)C(C(=O)/C=C/c2ccc(C(C)C)cc2)C1 (stereo unspecified) | · | -61.0* | · | 7.94µM*
c1ccc2c(C3=NNC(=NC4CC4)SC3)c[nH]c2c1 | -97.7% | -3.5 | -88.0% | 10.7%
Cc1cc(C(=O)CSc2nnnn2-c2ccccc2)c(C)n1-c1ccc2c(c1)OCO2 | 10.4µM* | -2.8 | 8.28µM* | ?
O=c1c2oc3ccccc3c2n(Cc2cccc(F)c2)c(=O)n1Cc1ccco1 | · | -4.2 | · | ·
COc1cccc(N2CCN(C(=O)CCS(=O)(=O)c3ccc4c(c3)CC(=O)N4C)CC2)c1 | · | -6.7 | · | ·
CCCCn1c(SCC(=O)NCc2ccco2)nc2ccccc2c1=O | · | -40.0 | -42.2% | ?
COc1ccc(C(=O)Nc2nccs2)cc1[N+](=O)[O-] | 109.0% | -0.2 | 1.5% | -6.9%
O=C(CC1c2ccccc2C=C(c2ccsc2)N1c1ccc(-c2cccnc2)cc1)C1CC1 (stereo unspecified) | · | -78.9* | · | ·
CCN(C(=O)c1cc2c(Cl)nc3ccccc3c2s1)c1cccc(Cl)c1 | · | -11.7 | · | ·
O=C(COc1cc2oc(=O)c3c(c2cc1Cl)CCCC3)NCc1cccnc1 | -6.3% | ? | ? | ?
CCc1nc2ccc(C(=O)N3CCN(c4ccccc4)CC3)cc2nc1CC | -5.2% | -14.9 | 2.62µM* | 3.8%
CCOc1ccc(CCNc2nc3ccccc3n3c(C)nnc23)cc1OCC | 5.22µM* | 25.9 | 16.1% | -19.0%
ClCC(CNCc1ccccc1)c1ccccc1 (stereo unspecified) | · | -26.1 | · | -13.7%
O=C(Nc1cc(C(F)(F)F)ccc1Cl)c1cc(S(=O)(=O)NCc2ccccc2)ccc1F | · | -16.3 | · | ·
COc1ccc(-c2cn(Cc3cccc(OC)c3)nn2)cc1 | -77.6% | 35.5 | -42.1% | ?
Cn1c(=O)[nH]c(=O)c2c1nc(N1CCCCC1)n2CC(O)COc1ccc([N+](=O)[O-])cc1 (stereo unspecified) | -12.2% | 15.8 | 9.28µM* | 5.3%
COc1cc([N+](=O)[O-])ccc1NC(=O)NCc1cccnc1 | -16.3% | -23.2 | 33.5% | -17.4%
SMILES | Pf growth 48h | HCMV inh | Pf growth 96h | HCV inhibitor
COC1=C(OC)C(=O)C(Sc2ccc3ccccc3c2)=CC1=O | · | -81.1* | · | ?
CC(=O)Nc1sc(N/N=C/c2ccccc2)nc1-c1ccc(C)cc1 | 7.38µM* | -8.7 | ? | ?
Cc1ccc2c(c1C)NC(=O)C21N2CCCC2C(C(=O)c2ccc3ccccc3c2)C12C(=O)Nc1ccccc12 (stereo unspecified) | 9.28µM* | -35.0 | 9.28µM* | ?
O=C(c1ccoc1)N1CCC2(CC1)Oc1ccc(F)cc1C(=O)C21CC(c2ccccc2)=NO1 (stereo unspecified) | ? | -8.3 | 11.7µM* | 11.8%
CC(C)CCNS(=O)(=O)c1ccc(N2CCCCS2(=O)=O)cc1 | · | -25.8 | · | ·
COc1ccc(OCC(NS(=O)(=O)c2ccc(-n3cnnn3)cc2)C(C)C)cc1 (stereo unspecified) | ? | -4.6 | 70.4% | 39.8µM*
Nc1cc(-c2ccccc2)nn1Cc1ccc(Cl)cc1 | ? | ? | 206.4% | ?
Cc1nn(Cc2ccccc2)c(C)c1C(=O)OCC(=O)c1cc(C)n(CC(F)(F)F)c1C | · | -10.6 | ? | 8.91µM*
COc1ccc(OC)c(NC(=O)CCCc2nnc3n(C(C)C)c(=O)c4sccc4n23)c1 | · | 34.6 | · | ·
O=C(COc1ccc(Br)cc1)Nc1ccc(NC(=O)c2ccccc2)cc1 | 7.8% | -68.5* | ? | ·
O=C(NC1CCCCC1)C(c1cccs1)N(Cc1cccs1)C(=O)c1cccs1 (stereo unspecified) | ? | -39.8 | ? | ?
CCOC(=O)CNC(=O)C1c2cc(OC)c(OC)cc2C(=O)N(C)C1c1ccccc1F (stereo unspecified) | -0.5% | 40.4 | 3.9% | 2.0%
CCNC(=O)C1CN(S(=O)(=O)c2ccccc2)CCN1S(=O)(=O)c1ccccc1 (stereo unspecified) | 12.5% | -26.5 | 2.33µM* | -10.4%
O=C(NCCc1ccccc1)C(c1cccs1)N(C(=O)CCl)c1ccc(Cl)cc1 (stereo unspecified) | ? | -99.5* | ? | ?
Cc1ccc(S(=O)(=O)N2CCCc3cc(NC(=O)c4cccc(Cl)c4)ccc32)cc1 | · | -4.3 | · | ·
Cc1ccc(C(=O)Nc2nc(-c3ccccn3)cs2)o1 | 4.15µM* | 34.7 | 2.33µM* | ?
COc1ccc2c(c1)CCC/C2=N\NC(=O)c1ccoc1C | 69.5% | 46.5 | 15.2% | -3.5%
CCOC(=O)c1ccc(N2CCN(c3ccccc3F)CC2)c(NC(=O)Nc2ccc(Cl)c(Cl)c2)c1 | · | -22.9 | · | ·
Cc1ccccc1S(=O)(=O)Cc1ccc(C(=O)NCCN(C)Cc2ccccc2)o1 | -10.0% | ? | 66.3% | 0.1%
CC1=C(c2ccc(C)cc2)S(=O)(=O)N(Cc2ccc(C(=O)NCc3cccc(C)c3)cc2)C1=O | · | 54.1 | · | ·
CC(=O)Nc1sc(N/N=C/c2ccc(O)cc2)nc1-c1ccc(C)cc1 | ? | 58.5 | ? | ?
O=C1NC(c2ccccc2)Nc2c1sc(=S)n2-c1ccccc1 (stereo unspecified) | 7.0% | -103.7* | -41.6% | 0.5%
CCN(CC)CCNC(=O)C(Cl)=C1C(Cl)=C(Cl)C(Cl)=C1Cl | · | -76.3* | · | ?
Cc1ccccc1Cn1c(=O)n(-c2ccccc2)c(=O)c2ccc(C(=O)NCc3ccco3)cc21 | -5.6% | -11.5 | 8.28µM* | -0.9%[8.37 µM]
COc1cc(C(=O)OCc2cc(=O)n3nc(C4CCCCC4)sc3n2)cc(OC)c1OC | · | 8.3 | · | ·
SMILES | Pf growth 48h | HCMV inh | Pf growth 96h | HCV inhibitor
Cn1cccc1/C=C1\SC(=Nc2ccccc2)NC1=O | 66.6% | 1.8 | 7.38µM* | 7.94µM*
CCOC(=O)c1cc(C)n(CCc2cnc[nH]2)c1C | 13.1µM* | 12.0 | ? | 12.2%
Cc1nn(-c2ccc(N3CCCC3)nn2)c(C)c1CCC(=O)N1CCN(c2ccc(F)cc2)CC1 | · | -38.6 | · | ·
CCOC(=O)c1c(C)[nH]c(C)c1S(=O)(=O)N1CCCC(C(=O)NCc2ccc(Cl)cc2)C1 (stereo unspecified) | · | -8.8 | · | ·
CC1=C(C(=O)N(C(C)C)C(C)C)CC(CC(=O)NCCN2CCOCC2)C(=O)N1Cc1ccc(C(C)(C)C)cc1 (stereo unspecified) | · | -11.4 | · | ·
Cc1ccc(Nc2sc(C(=O)c3ccccc3)c(N)c2S(=O)(=O)c2ccccc2)c(C)c1 | · | -1.0 | · | ·
CCCN(CC(=O)Nc1ccccc1OC)C(=O)c1ccncc1 | 39.5% | ? | 20.1% | 23.9%

Screening data: PubChem, National Center for Advancing Translational Sciences (NCATS)
